Measurements published in PubChem BioAssay (NCI).
Compounds without any hit were thinned out: in the full panel of roughly 83,000, 20% have a hit.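 Results are percent growth after 48 hours of single-concentration exposure. 100 means growth as in untreated cells, lower positive values show inhibition; negative values down to -100 show cell death.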 Values without a mark were called inactive. The source made the active and inactive calls. How the source made its calls: active means growth percent below 10; inactive means the rest.

How the values were obtained:
Assay in all cases: NCI-60 one-dose screen, 48 h (100 = growth as untreated, 0 = no growth, -100 = all killed)
Details in all cases: 10 µM unless noted
NCI-H23 lung = tested on: NCI-H23 lung
NCI-H226 lung = tested on: NCI-H226 lung
NCI-H322M lung = tested on: NCI-H322M lung
HOP-62 NSCLC = tested on: HOP-62 NSCLC
NCI-H460 lung = tested on: NCI-H460 lung
HOP-92 NSCLC = tested on: HOP-92 NSCLC
NCI-H522 lung = tested on: NCI-H522 lung
A549/ATCC NSCLC = tested on: A549/ATCC NSCLC
786-0 renal = tested on: 786-0 renal
COLO 205 colon = tested on: COLO 205 colon

Compound | growth (NCI-H23 lung) | growth (NCI-H226 lung) | growth (NCI-H322M lung) | growth (HOP-62 NSCLC) | growth (NCI-H460 lung) | growth (HOP-92 NSCLC) | growth (NCI-H522 lung) | growth (A549/ATCC NSCLC) | growth (786-0 renal) | growth (COLO 205 colon)
CCCCN1CCCC[C@@H]1C(=O)N[C@H](C(=O)N(C)[C@H](C[C@@H](OC(C)=O)c1nc(C(=O)NC2CCC(C(=O)OC)CC2)cs1)C(C)C)C(C)C (stereo not given in full) | 48.4% | 71.8% | 40.5% | 23% | 9.59% (active) | 37% | -11.8% (active) | 24.2% | 36.7% | 7.59% (active)
COC(=O)[C@@H](C[C@H](Cc1ccccc1)NC(=O)c1csc([C@@H](C[C@H](C(C)C)N(C)C(=O)[C@@H](NC(=O)[C@H]2CCCCN2C)C(C)C)OC(C)=O)n1)NC(=O)OCc1ccccc1 | 35.1% [9.5 µM] | -36.8% [9.5 µM] (active) | 43.1% [9.5 µM] | 12.1% [9.5 µM] | 5.31% [9.5 µM] (active) | 25.7% [9.5 µM] | -45.5% [9.5 µM] (active) | 14.1% [9.5 µM] | 15.8% [9.5 µM] | -65.4% [9.5 µM] (active)
CC[C@H](C)[C@H](NC(=O)C12C3C4C1C1C2C3C41NC)C(=O)N(C)[C@H](C[C@@H](OC(C)=O)c1nc(C(=O)N[C@@H](Cc2ccccc2)C[C@H](C)C(=O)OC)cs1)C(C)C (stereo not given in full) | 31.6% | 41.4% | 51.9% | 16.9% | 6.43% (active) | 34.1% | -4.71% (active) | 31.4% | 19.1% | -15.5% (active)
CCOc1ccc(/C=C/[N+](=O)[O-])cc1 | 87.8% | 81.4% | 98.5% | 110% | 98.2% | 76.6% | 96.8% | 78.8% | 92.4% | 94.1%
O=C1OCCC1Br (stereo not given) | 103% | 103% | 97.7% | 105% | 105% | 85.6% | 83.9% | 99.8% | 106% | 120%
CC[C@H](C)[C@H](NC(=O)[C@H]1CCCCN1C)C(=O)N(C)[C@H](CC(=O)c1nc(C(=O)N[C@@H](Cc2ccccc2)C[C@H](C)C(=O)O)cs1)C(C)C | 93.2% | 92.3% | 107% | 77% | 91% | 49% | -9.54% (active) | 94.8% | 89.7% | 82.8%
Nc1ccc(OCCNS(=O)(=O)c2cccc(S(=O)(=O)F)c2)c(Cl)c1 | 95.5% | 96.5% | 87.5% | 90% | 102% | 87.5% | 74.6% | 84.8% | 88.8% | 110%
CC1(C)N=C(N)N=C(N)N1c1ccc(CCCCc2ccc(Cl)c(S(=O)(=O)F)c2)c(Cl)c1 | 20.4% | 44.2% | 45.5% | 18.1% | 16.3% | -0.0536% (active) | -14.7% (active) | 15.4% | -20.2% (active) | 36.3%
CN1C(=O)C(=Cc2cn(Cc3ccccc3)c3ccccc23)C(=O)N(C)C1=O | 80.4% | -71% (active) | 72.3% | 73.6% | 0.11% (active) | 65.1% | 92.6% | 81.7% | 93.9% | 1.43% (active)
C1CCC2(CC1)OOCNCOO2 | 98.2% | 107% | 97.4% | 103% | 108% | 122% | 89.7% | 102% | 105% | 115%
CC[C@H](C)[C@H](NC(=O)c1nccn1C)C(=O)N(C)[C@H](C[C@@H](OC(C)=O)c1nc(C(=O)N[C@@H](Cc2ccccc2)C[C@H](C)C(=O)OC)cs1)C(C)C | 29.8% | 37.1% | 43.9% | 16.6% | 9.82% (active) | 29.9% | -26.7% (active) | 25.2% | 30.8% | -12.8% (active)
CC12CCC3C(CCC4Cc5[nH]c6ccccc6c5CC43C)C1CCC2O (stereo not given) | 49.3% | 41.3% | 43% | 62.8% | 5.72% (active) | 63.4% | 26.4% | 41.5% | 33.5% | 45%
C[N+]12CN3CN(CN(C3)C1)C2 | 94.3% | 103% | 110% | 88% | 107% | 71% | 94.5% | 98.8% | 104% | 99.4%
CC[C@H](C)[C@H](NC(=O)c1cccn1C)C(=O)N(C)[C@H](C[C@@H](OC(C)=O)c1nc(C(=O)N[C@@H](Cc2ccccc2)C[C@H](C)C(=O)OC)cs1)C(C)C | 22.8% | 7.57% (active) | 37.6% | 10.1% | 6.58% (active) | 22.4% | -19.3% (active) | 14.4% | 12.7% | -69.7% (active)
C#Cc1ccc2c(c1)C(c1ccccc1F)=NCC(=O)N2C | 57.8% | 73.1% | 69.6% | 48.3% | 18.9% | 73.2% | 8.61% (active) | 47.9% | 63.4% | 18.4%
CC(=O)/C=C/c1ccc2c(c1)OCO2 | 95.4% | 95.2% | 104% | 102% | 107% | 89% | 84.7% | 95.2% | 99% | 107%
CCOC(=O)[C@@H](C)C[C@H](Cc1ccccc1)NC(=O)c1nc([C@@H](C[C@H](C(C)C)N(C)C(=O)[C@@H](NC(=O)[C@H]2CCCCN2C)C(C)C)OC(C)=O)sc1CCOCc1ccccc1 | 14.7% | -80.6% (active) | 11.9% | -42.7% (active) | -54.8% (active) | -16.5% (active) | -49.2% (active) | -31.1% (active) | -38.6% (active) | -70.9% (active)
CCOP1(=O)CC(C)=C(Cl)C(P(=O)(OCC)OCC)C1 (stereo not given) | 91.5% | 103% | 124% | 93.9% | 112% | 89.1% | 71.3% | 90.4% | 115% | 94.1%
C[Se]C(=O)c1ccccc1OC(C)=O | 53.9% | 6.57% (active) | 91.4% | 48.9% | 37.5% | 38.4% | 63.8% | 59.2% | 79.4% | 111%
Oc1c(O)c(Cl)c(Cl)c(Cl)c1Cl | 26.7% | 36.8% | 44.5% | 40.1% | 15.4% | 1.08% (active) | -19.6% (active) | 20.5% | 57.2% | 69.8%
COc1cc(/C=C/[N+](=O)[O-])c([N+](=O)[O-])cc1OC | 79.6% | 16.1% | 110% | 81.1% | 76.1% | 94.2% | -89.9% (active) | 78% | -30.7% (active) | -52.7% (active)
Clc1cccc(N2COOC3(OOC2)C2CC4CC(C2)CC3C4)c1 | 49% | 96.2% | 99.6% | 73% | 87.2% | -7.89% (active) | 2.67% (active) | 76% | 7.65% (active) | 111%
C/C(CC(C)(C)N1CC1)=N\NC(=O)Nc1cccc2ccccc12 | 68% | 56.4% | 81.2% | 62.5% | 42.9% | 24.2% | 48.7% | 63% | 70.4% | 52.3%
O=[N+]([O-])CC(c1ccccc1Cl)c1c(-c2ccccc2)[nH]c2ccccc12 (stereo not given) | 53.8% | 30.9% | 42.7% | 30.3% | 22.9% | 36.1% | -10.9% (active) | 31.5% | 25.2% | 15%
CC(=O)[O][Hg][c]1c(N)c(C)cc(C)c1F | 48.6% | 90.2% | 85.1% | 59.5% | 43.8% | 12.1% | -42.2% (active) | 84.7% | -31.7% (active) | -16.6% (active)
